PubChem BioAssay AID686978 (National Center for Advancing Translational Sciences (NCATS), 2013)
About 64,000 (15%) of roughly 420,000 compounds were called active. Roughly 27% stayed inconclusive and do not appear here. The call rests on the fitted dose curve; in most records, active means well fitted inhibition curve with a large enough effect; inconclusive means small, poorly fitted or top-dose-only effect; inactive means flat fitted curve, though single readings scatter. These entries were drawn from the full list.

Assay: qHTS for Inhibitors of human tyrosyl-DNA phosphodiesterase 1 (TDP1): qHTS in cells in absence of CPT; further: nearly all actives have a fitted effect of over 55% in size
Conditions: DT40 Tdp1-/- hTDP1 cells, no CPT, ATP luminescence, 48 h; activity change, negative = growth inhibition: at 46.2 µM (top of the series)
Procedure, shortened: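 A cellular qHTS used chicken DT40 cells lacking endogenous Tdp1 but carrying stably transfected human TDP1. Compounds were applied without camptothecin, and cell growth kinetics were judged by ATP-dependent luminescence after ≥48 hr.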
On the % scale 0 is the no-effect control and ±100 the full control effect; potency means the concentration at half of the fitted maximal effect.

SMILES | Potency | activity change, negative = growth inhibition
Cn1c(NCc2cccnc2)nc2cc(-c3ccc(F)cc3)sc2c1=O |  | -1.95% (inactive)
COc1ccc(CC(=O)Nc2sc(Cc3ccccc3)c(C)c2C(N)=O)cc1 |  | -17.9% (inactive)
Cc1cc(=O)oc(C)c1C(=O)NC1CC(C)(C)NC(C)(C)C1 |  | -1.14% (inactive)
Cc1ccc2c(c1)c1ncn(Cc3ccc(F)cc3)c(=O)c1n2C |  | -28.1% (inactive)
CCCNC(=O)C1(C)CCN(Cc2csc(-c3ccc(Cl)cc3)n2)C1 (configuration not stated) | 16.4 µM (active) | 
Cc1cc(C)nc(NC(=O)C(C)N2C(=O)c3ccccc3C2=O)n1 (configuration not stated) |  | -11.5% (inactive)
Fc1ccc2[nH]c3c(N4CCSCC4)ncnc3c2c1 | 9.2 µM (active) | 
CN(C(=O)c1cccc(NC(=O)Cc2cccc(NC(=O)C3CCCN(C(=O)C4CC4)C3)c2)c1)C1CCC1 (configuration not stated) |  | -29.4% (inactive)
Cc1ccc(C(=O)N2CCN(C(=O)N3CCOCC3)CC2)cc1 |  | -0.848% (inactive)
CCCCN(C(=O)CSCC(=O)Nc1ccc(OC)cc1)c1c(N)n(CCC)c(=O)[nH]c1=O |  | -4.94% (inactive)
CN1CCCCCC1C(=O)NCCN1Cc2ccccc2OC(c2ccsc2)C1 (configuration not stated) |  | -4.19% (inactive)
COc1ccc(CN(C)C(=O)Cc2ccsc2)c(OC)c1OC |  | -6.23% (inactive)
COC(=O)[C@H](CC(C)C)NC(=O)N1CCCCC1C (some centres not stated) |  | 3.98% (inactive)
O=C(NCC(=O)N1CCN(c2ccccc2F)CC1)c1cccs1 |  | 6.86% (inactive)
Cc1cc(C)n(-c2c(F)c(F)c(COC(=O)c3ccccc3)c(F)c2F)n1 |  | -20.9% (inactive)
CCCCC(=O)N(C)c1c(CC)nc2c(OCc3ccc(Cl)cc3Cl)cccn12 | 9.2 µM (active) | 
O=C(Nc1cc2c3c(c1)CC(=O)N3CCC2)c1ccccc1F |  | -7.35% (inactive)
CCOc1ccc(C(=O)NC(=S)Nc2ccc(NC(=O)C(C)C)cc2)cc1[N+](=O)[O-] |  | 5.95% (inactive)
Nc1ccc(C(=O)OCC(=O)NC2CCS(=O)(=O)C2)cc1[N+](=O)[O-] (configuration not stated) |  | 33.8% (inactive)
CC(C)(C)NC(=O)C(=O)NN=C1CCCCCCC1 |  | 3.33% (inactive)
CCOc1ccccc1N(C)C(=O)c1cc2c(s1)-c1ccccc1OC2 | 16.4 µM (active) | 
Cc1nnc(CN(C)Cc2cn[nH]c2-c2ccc(-c3ccccc3)cc2)o1 |  | -6.06% (inactive)

SMILES | Potency | activity change, negative = growth inhibition
COc1ccc(-c2ccc(CN3C(C(C)C)C(=O)N(Cc4cn(CC5CCCCC5)nn4)CCS3(=O)=O)cc2)cn1 (configuration not stated) | 23.1 µM (active) | 
O=C(Nc1ccccc1)OCc1cn(-c2ccc(Cl)cc2)nn1 |  | -27.2% (inactive)
O=C(N/N=C/c1ccc(OCC2COCCO2)cc1)c1ccc(Br)cc1 (configuration not stated) | 18.4 µM (active) | 
CCc1ccc(CNC(=O)CCc2nc(-c3cccs3)no2)cc1 |  | -19.3% (inactive)
Cc1ccc(C)c2sc(NC(=O)c3ccc(S(=O)(=O)N4CCCC4)cc3)nc12 | 29.1 µM (active) | 
O=C1c2cccc3c([N+](=O)[O-])ccc(c23)C(=O)N1CC1CCCO1 (configuration not stated) | 5.8 µM (active) | 
Cn1c(-c2ccco2)nc2cc3ccccc3cc21 | 20.6 µM (active) | 
Cc1ccc(NC(=O)CNCc2ccccn2)cc1S(=O)(=O)N(C)C |  | -3.4% (inactive)
CSc1sc(C)cc1C1C(C#N)=C(N)N(c2cccnc2)C2=C1C(=O)CCC2 (configuration not stated) | 11.6 µM (active) | 
CN1CCC(=NNC(=O)c2ccc(N(Cc3ccc(Cl)cc3)S(C)(=O)=O)cc2)CC1 |  | -7.52% (inactive)
Cc1ccc(N2C(=O)C3C4C=CC(CC4)C3C2=O)cc1Br (configuration not stated) |  | -0.847% (inactive)
Nc1ccc(OCC(O)C[n+]2ccc(CCS(=O)(=O)[O-])cc2)cc1 (configuration not stated) |  | -3.67% (inactive)
CN(C)c1ccc(/C=N/N(Cc2ccccc2)c2ccccc2)cc1 |  | 5.64% (inactive)
CO/N=C/CC(=O)c1ccc(OC)cc1 |  | -8.75% (inactive)
S=c1[nH]nc(-c2ccco2)n1/N=C/c1ccc(Br)s1 |  | -0.549% (inactive)
Cc1ccc(C(=O)NNC(=O)c2ccncc2)cc1S(=O)(=O)N1CCCCC1 |  | -17% (inactive)
CCOC(=O)C1CCN(C(=O)C2CCN(S(=O)(=O)N3CCCC3)CC2)CC1 |  | -12.4% (inactive)
Cc1ccc(S(=O)(=O)N(C)c2ccc(OCC(=O)OCc3ccc(C#N)cc3)cc2)cc1 |  | -1.54% (inactive)
COc1ccc(OC)c(NC(=O)CN2CCN(C(=O)c3ccco3)CC2)c1 |  | -22.3% (inactive)
CC(C)S(=O)(=O)c1oc(-c2ccc(F)cc2)nc1S(=O)(=O)c1ccc(F)cc1 | 0.326 µM (active) | 
O=C(O)C1CCN(C(=O)c2cc(F)cc3c2OCOC3)CC1 |  | -1.32% (inactive)
Cc1ccc(-n2nc(C)c(C(=O)O)c2-n2cccc2)cc1 |  | -1.81% (inactive)

SMILES | Potency | activity change, negative = growth inhibition
COC(=O)CC(CC(=O)OC)n1cccc1 |  | -0.736% (inactive)
NC1=NOC(=O)C1C1CCCCC1 (configuration not stated) | 18.4 µM (active) | 
CCCn1nnnc1NCc1ccc(CC)cc1 |  | -10.5% (inactive)
Cc1cc(C)nc(S/C=C/C(=O)c2ccccc2)n1 | 2.59 µM (active) | 
COC(=O)Cc1c(-c2[nH]c3ccccc3c2CC(=O)OC)[nH]c2ccccc12 | 14.6 µM (active) | 
Cc1ccc(S(=O)(=O)N2CCOCC2)cc1NC(=O)CSc1nnc(N)s1 |  | -2.06% (inactive)
CCN1CCN(c2c(Cl)cccc2NC(=O)c2ccc(Br)o2)CC1 | 16.4 µM (active) | 
Cc1occc1C(=O)NC1CCCN(Cc2ccc(CC(C)C)cc2)C1 (configuration not stated) | 20.6 µM (active) | 
O=C(Cc1c(F)cccc1Cl)N1CCN(C(=O)c2ccco2)CC1 |  | -11.5% (inactive)
Cc1oc2c(C)c3oc(=O)c(CC(=O)N[C@@H](CC(C)C)C(=O)N[C@@H](Cc4ccccc4)C(=O)O)c(C)c3cc2c1C |  | 4.05% (inactive)
Nc1nc(CSc2nnnn2-c2ccccc2)nc(Nc2ccccc2)n1 |  | -11.6% (inactive)
CC1CCc2sc3nc(N4CCN(CCO)CC4)n4ncnc4c3c2C1 (configuration not stated) |  | -12% (inactive)
COc1ccc(C(=O)Nc2ccccc2C(=O)N/N=C/c2ccc(O)c(OC)c2)cc1 | 20.6 µM (active) | 
CCOC(=O)c1c(C)oc2ccc(N(C(=O)c3ccncc3)S(=O)(=O)c3ccc(CC)cc3)cc12 | 2.91 µM (active) | 
Cc1ccc(C(=O)OC2=CC(=O)CC(C)(C)C2)cc1 |  | -15.6% (inactive)
Cc1nn(C(C)CC(=O)O)c(C)c1C (configuration not stated) |  | 5.41% (inactive)
CCOc1cc(/C=C2/C(=N)N3OC(C)=CC3=NC2=O)ccc1OC |  | -2.7% (inactive)
COc1cccc(/C=N/Nc2ncc(C(F)(F)F)cc2Cl)c1O | 4.11 µM (active) | 
O=C(NCc1ccco1)c1ccc([N+](=O)[O-])cc1Cl |  | -0.784% (inactive)
CCCc1nn2c(=O)cc(COC(=O)c3ccc(NC(=O)COc4ccc(F)cc4)cc3)nc2s1 |  | -22.2% (inactive)
COCCn1c(=O)c(-c2cccs2)nc2cnc(N3CCN(C)CC3)nc21 |  | -22.9% (inactive)
Cn1cc(/C=C/C(=O)N2CCCC(C(=O)c3ccc(C(F)(F)F)cc3)C2)cn1 (configuration not stated) |  | -27.1% (inactive)

SMILES | Potency | activity change, negative = growth inhibition
O=C(O)CN(Cc1ccco1)S(=O)(=O)c1ccccc1 |  | -1.89% (inactive)
CC1CC1C(=O)OCC(=O)c1c(N)n(C)c(=O)n(C)c1=O (configuration not stated) |  | 8.67% (inactive)
Cc1ccnc(NC(=O)CCC(=O)N(CC(=O)NCCc2ccccc2)Cc2cccs2)c1 |  | -11.8% (inactive)
COC(=O)COc1ccc2c(c1C)O/C(=C\c1ccco1)C2=O |  | -27.7% (inactive)
CC(C)(C)C(=O)/C(C#N)=C/c1ccc(O)cc1 |  | -9.28% (inactive)
O=C(Cn1nnc(-c2ccc3c(c2)OCO3)n1)NCc1ccco1 |  | -1.69% (inactive)
O=c1oc2ccccc2cc1-c1csc(Nc2ccc(O)cc2)n1 | 8.2 µM (active) | 
CCOC(=O)C1CCCN(C(=O)CSc2nnc3nc(C)cc(C)n23)C1 (configuration not stated) | 20.6 µM (active) | 
CS(=O)(=O)c1ccc2nc(NC(=O)CN3CCCCCC3)sc2c1 |  | -4.58% (inactive)
Cc1coc2cc3oc(=O)c(CCC(=O)O)c(C)c3cc12 |  | -14.3% (inactive)
Cc1cccc(NC(=O)c2ccc3nsnc3c2)c1C |  | -27.4% (inactive)
C=CCNC(=O)COC(=O)c1ccccc1C(=O)N(C)C1CCCCC1 |  | 9.03% (inactive)
CCCOc1cc(C)c(S(=O)(=O)n2nnc3ccccc32)cc1C |  | -14.5% (inactive)
COc1ccc(CCC(=O)c2c(O)cc(OC3OC(CO)C(O)C(O)C3O[C@@H]3OC(C)C(O)C(O)C3O)cc2O)cc1O (some centres not stated) |  | -8.37% (inactive)
COc1ccc(C)cc1N(C)C(=O)c1coc(=O)c2ccccc12 |  | -19.8% (inactive)
O=C(NC1CC(=O)N(c2ccccc2)C1)c1ccco1 (configuration not stated) |  | 2.8% (inactive)
Cn1c(SCC(=O)Nc2cccc(O)c2)nnc1-c1ccc(S(=O)(=O)N2CCOCC2)cc1 |  | -22.6% (inactive)
COc1ccc(CCNC(=O)c2cn(C)c3ccc(S(=O)(=O)N(C)C4CCCCC4)cc3c2=O)cc1OC |  | -15.7% (inactive)
Cc1nc2c(C(=O)NCc3ccc4c(c3)OCO4)c[nH]n2c(=O)c1Cc1ccccc1F |  | 12.6% (inactive)
O=C(C1CCCO1)N(Cc1ccccc1)c1ccccc1 (configuration not stated) |  | -1.91% (inactive)
Clc1cccc[n+]1CCCC[n+]1ccccc1Cl |  | -8.35% (inactive)
Cc1cc(C)c2oc(C(=O)Nc3ccc(S(=O)(=O)Nc4nccc(C)n4)cc3)cc(=O)c2c1 |  | -26% (inactive)

SMILES | Potency | activity change, negative = growth inhibition
CCC1OC(c2ccc([N+](=O)[O-])cc2)=Nc2ccccc21 (configuration not stated) |  | -0.861% (inactive)
COc1cc(C2C(C(=O)Nc3ccc(F)cc3)=C(C)Nc3nc(CCCO)nn32)cc(OC)c1OC (configuration not stated) |  | -0.287% (inactive)
CCOc1ccc(Oc2nc(C)cc(OC)n2)nn1 |  | -5.71% (inactive)
COc1ccc(S(=O)(=O)N2CCOC2CNC(=O)C(=O)NCc2ccncc2)cc1C (configuration not stated) |  | -5.53% (inactive)
COc1ccc(C(CNC(=O)c2ccc(OCc3cscn3)cc2)N2CCCC2)cc1 (configuration not stated) |  | -19.4% (inactive)
C=CCOC(=O)C1=C(C)NC(C)=C(C(=O)OCC=C)C1c1cccs1 | 18.4 µM (active) | 
CC[C@@]1(C(=O)OC)N[C@H](CN(C)C(C)=O)[C@@H]2C(=O)N(C)C(=O)[C@@H]21 |  | -6.42% (inactive)
COCCNC(=O)c1ccc2c(c1)ncn2-c1ccc(C)c(Cl)c1 | 14.6 µM (active) | 
CCCc1ccc(C(=O)COC(=O)CN2C(=O)NC3(CCCCC3C)C2=O)cc1 (configuration not stated) |  | 13.5% (inactive)
CC(C)(C)NC(=O)NC(=O)COC(=O)C1c2ccccc2Oc2ccccc21 |  | -11.4% (inactive)
CC1(C)S[C@@H]2[C@H](N=CN3CCCCCC3)C(=O)N2[C@H]1C(=O)O |  | -23.2% (inactive)
CC(C)C(=O)NC(C)c1nnc2n1CCN(Cc1cccc3ncccc13)CC2 (configuration not stated) |  | -2.35% (inactive)
O=C(CCNS(=O)(=O)c1ccc(Br)cc1)NCC1CCCO1 (configuration not stated) |  | -5.69% (inactive)
COc1ccc(CNC(=O)C2CCCC2)cc1 |  | -24% (inactive)
CCOc1ccc(CN2CCC(n3nccc3NC(=O)C3CC3)CC2)cc1CO |  | 1.56% (inactive)
CC1=C(C(=O)N2CCOCC2)CC(CC(=O)NCc2ccco2)C(=O)N1Cc1ccc(F)cc1 (configuration not stated) |  | -16.3% (inactive)
Cc1onc(C(=O)Nc2ccc3c(c2)OCO3)c1[N+](=O)[O-] |  | -0.294% (inactive)
N/C(=N\OC(=O)CCc1ccccc1)c1ccc(Cl)cc1 | inactive | 
CC(=O)c1ccc(N2C(=NC(=O)C(C)C)SC3CS(=O)(=O)CC32)cc1 (configuration not stated) |  | -9.09% (inactive)
